# Several values for one entry are separate records, joined by “and”; a condition that tells them apart may be missing. Identical values can stand only once. Inconclusive results are not listed. Activity calls are given as the source filed them. Unless noted, the rule behind the calls is not given here.
# Legend:
# [1] = compounds altering circadian rhythm period length – cell-based, LOPAC library, luminescence reporter (AID 2774); conditions: circadian reporter cells, at 7 µM, actives lie on both sides;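 note: values are relative to mean of DMSO wells on each plate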
# [2] = system: Hepatitis C virus NS3 helicase; assay: blockers of NS3h binding to ssDNA – biochemical, fluorescence polarization, LOPAC1280 library, primary screen (AID 687035; in the data active = inhibition above about 37%); conditions: Purified HCV NS3 helicase, Cy5-dT15 ssDNA binding fluorescence polarization; stronger effect = higher value; concentration not given here
# [3] = compounds altering Cy5-DNA-NS3h complex signal – biochemical, LOPAC1280, artefact control for HCV NS3 helicase inhibitor project (AID 687037); conditions: Cy5-DNA-NS3h complex fluorescence interference counterscreen
# [4] = system: Aerobactin synthetase IucA (Klebsiella pneumoniae); assay: inhibition of K. pneumoniae IucA enzyme – biochemical, Tocris library, absorbance (AID 1345561); conditions: purified IucA enzyme assay, absorbance (OD) read-out; stronger effect = lower value;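 tested at 8 µM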;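 note: 100% = enzyme without compound and 0% = no enzyme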
# [5] = viability loss with induced miR-34 in A549 – imaging, A549 dox-inducible miR-34, nuclei and caspase counts, primary screen (AID 1347080;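 active = compounds whose cell count with miR-34 switched on is under 0.7 times the count with it off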); conditions: A549 miR-34 inducible, Hoechst nuclei count, 48 h
# [6] = blockers of cellular phospholipid synthesis – cell-based, LOPAC library, screen 4, primary screen (AID 1347384); conditions: animal cells, phospholipid biosynthesis inhibition screen; at 10 µM
# [7] = galactose survival enhancers in mitochondrial complex I cybrids – cell-based, galactose medium, ATP luminescence, primary screen (AID 1645843;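 active = z-score of at least 1.8 in each of two replicates, scored against plate mean and spread of sample wells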;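 note: positive z means more ATP and so rescue of galactose-driven cybrid death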); conditions: complex I mutant cybrid cells, 72 h, stronger effect = higher value
# [8] = viability loss in pontine glioma line – cell-based, SU-DIPG-XVII, MIPE5.0, CellTiter-Glo, qHTS, dose response (AID 1347060; cut-off not given, nearly all actives have AC50 up to about 26 µM;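 for AC50: cells exposed to compound for 48 hours before viability readout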); conditions: CellTiter-Glo ATP luminescence
# [9] = viability loss in pontine glioma line – cell-based, SU-DIPG-XIII, MIPE4.0, CellTiter-Glo, qHTS, dose response (AID 1347061; cut-off not given, nearly all actives have AC50 up to about 37 µM;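 note: cells exposed to compound for 48 hours before readout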); conditions: CellTiter-Glo ATP luminescence
# [10] = viability loss in pontine glioma line – cell-based, SU-DIPG-IV, MIPE4.0, CellTiter-Glo, qHTS, dose response (AID 1347063; cut-off not given, nearly all actives have AC50 up to about 30 µM;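 note: compound exposure lasted 48 hours before the viability readout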); conditions: CellTiter-Glo ATP luminescence
# [11] = viability loss in pontine glioma line – cell-based, SU-DIPG-XIII, MIPE5.0, CellTiter-Glo, qHTS, dose response (AID 1347064; cut-off not given, nearly all actives have AC50 up to about 23 µM;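 for AC50: cells exposed to compound for 48 hours before the viability read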); conditions: CellTiter-Glo ATP luminescence
# [12] = viability loss in pontine glioma line – cell-based, SU-DIPG-XXV, MIPE5.0, CellTiter-Glo, qHTS, dose response (AID 1347065; cut-off not given, nearly all actives have AC50 up to about 26 µM;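 note: cells exposed to compound for 48 hours before ATP readout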); conditions: CellTiter-Glo ATP luminescence
# [13] = growth inhibition of DIPG cells – cell-based, MIPE4.0 library, CellTiter-Glo luminescence, qHTS (AID 1347066; cut-off not given, nearly all actives have AC50 up to about 30 µM;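 note: cells exposed to compound for 48 hours before readout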); conditions: SU-DIPG-VI viability, CellTiter-Glo ATP luminescence
# [14] = growth inhibition of DIPG cells – cell-based, MIPE5.0 library, qHTS (AID 1347068; cut-off not given, nearly all actives have IC50 up to about 30 µM;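 for IC50: cells exposed to compound for 48 hours before viability readout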); conditions: SU-DIPG-XXV viability
# [15] = MELAS cybrid and Rieske KO viability enhancers – cell-based, MELAS cybrids, Rieske KO mouse fibroblasts, CellTiter-Glo, primary screen (AID 1508586;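 active = mean z-score across replicates of 1.96 or higher in either the MELAS or the Rieske mutant cell line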;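 note: z relative to plate mean and SD of compound and empty wells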); conditions: low glucose
# [16] = system: Aerobactin synthetase IucA (Klebsiella pneumoniae, hypervirulent); assay: biochemical IucA inhibition screen of LOPAC library by absorbance (AID 1346212); conditions: IucA enzyme assay, absorbance (OD) readout; stronger effect = lower value;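 tested at 8 µM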;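 note: 100% = no compound wells and 0% = no enzyme wells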
# [17] = viability loss in pontine glioma line – cell-based, JHH-DIPG-1, MIPE4.0, CellTiter-Glo, qHTS, dose response (AID 1347062; cut-off not given, nearly all actives have AC50 up to about 27 µM); conditions: JHH-DIPG-1 viability, CellTiter-Glo ATP luminescence
# [18] = JHH-DIPG-1 glioma cell viability, MIPE5.0 library, CellTiter-Glo luminescence, qHTS (AID 1347067; cut-off not given, nearly all actives have AC50 up to about 26 µM;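 note: cells exposed to compound for 48 hours before readout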); conditions: JHH-DIPG-1 glioma viability, CellTiter-Glo ATP luminescence
# [19] = chitosan synthesis blockers in C. neoformans – flow cytometry, Cibacron Brilliant Red staining (AID 1347148); conditions: Cryptococcus neoformans chitosan, stronger effect = lower value; at 10 µM unless noted;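 note: compound exposure lasted three days at 37 degrees C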
# [20] = target: ATP-dependent translocase ABCB1 (Homo sapiens) (UniProt P08183); assay: P-glycoprotein substrate transport blockade – cell-based (AID 377; in the data active = fluorescence slope change above about 50%); conditions: MDR1-expressing cells, fluorescent substrate accumulation slope; stronger effect = higher value; concentration not given here
# [21] = compounds altering viability of human ES cells (AID 493140); conditions: human embryonic stem cell survival screen; stronger effect = higher value;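 note: cells exposed to compounds for four days before counting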
# [22] = P. berghei load reduction in hepatocytes – cell-based, HepG2, luciferase luminescence, HepG2 viability, primary screen (AID 624349; in the data active = parasite load remaining mostly below about 12%, no sharp cut-off; inactive = mostly above about 10%;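 note: 100% = mean of DMSO negative control wells on the same plate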); conditions: P. berghei liver stage in HepG2, luciferase luminescence, concentration not given here; parasite load remaining: stronger effect = lower value; viability: measured here: HepG2 viability without parasites
# [23] = measured here: relative caspase fold change +Dox/-Dox
# [24] = measured here: total cells with miR-34 induction, stronger effect = lower value
# [25] = measured here: total cells without miR-34 induction
# [26] = stronger effect = lower value, cell number ratio, induced over uninduced
# [27] = MELAS cybrid survival, CellTiter-Glo 48 h, stronger effect = higher value
# [28] = Rieske KO mouse fibroblast survival, CellTiter-Glo 72 h
# Chain of ATP-dependent translocase ABCB1 (Homo sapiens) (P08183 whole entry, looked up): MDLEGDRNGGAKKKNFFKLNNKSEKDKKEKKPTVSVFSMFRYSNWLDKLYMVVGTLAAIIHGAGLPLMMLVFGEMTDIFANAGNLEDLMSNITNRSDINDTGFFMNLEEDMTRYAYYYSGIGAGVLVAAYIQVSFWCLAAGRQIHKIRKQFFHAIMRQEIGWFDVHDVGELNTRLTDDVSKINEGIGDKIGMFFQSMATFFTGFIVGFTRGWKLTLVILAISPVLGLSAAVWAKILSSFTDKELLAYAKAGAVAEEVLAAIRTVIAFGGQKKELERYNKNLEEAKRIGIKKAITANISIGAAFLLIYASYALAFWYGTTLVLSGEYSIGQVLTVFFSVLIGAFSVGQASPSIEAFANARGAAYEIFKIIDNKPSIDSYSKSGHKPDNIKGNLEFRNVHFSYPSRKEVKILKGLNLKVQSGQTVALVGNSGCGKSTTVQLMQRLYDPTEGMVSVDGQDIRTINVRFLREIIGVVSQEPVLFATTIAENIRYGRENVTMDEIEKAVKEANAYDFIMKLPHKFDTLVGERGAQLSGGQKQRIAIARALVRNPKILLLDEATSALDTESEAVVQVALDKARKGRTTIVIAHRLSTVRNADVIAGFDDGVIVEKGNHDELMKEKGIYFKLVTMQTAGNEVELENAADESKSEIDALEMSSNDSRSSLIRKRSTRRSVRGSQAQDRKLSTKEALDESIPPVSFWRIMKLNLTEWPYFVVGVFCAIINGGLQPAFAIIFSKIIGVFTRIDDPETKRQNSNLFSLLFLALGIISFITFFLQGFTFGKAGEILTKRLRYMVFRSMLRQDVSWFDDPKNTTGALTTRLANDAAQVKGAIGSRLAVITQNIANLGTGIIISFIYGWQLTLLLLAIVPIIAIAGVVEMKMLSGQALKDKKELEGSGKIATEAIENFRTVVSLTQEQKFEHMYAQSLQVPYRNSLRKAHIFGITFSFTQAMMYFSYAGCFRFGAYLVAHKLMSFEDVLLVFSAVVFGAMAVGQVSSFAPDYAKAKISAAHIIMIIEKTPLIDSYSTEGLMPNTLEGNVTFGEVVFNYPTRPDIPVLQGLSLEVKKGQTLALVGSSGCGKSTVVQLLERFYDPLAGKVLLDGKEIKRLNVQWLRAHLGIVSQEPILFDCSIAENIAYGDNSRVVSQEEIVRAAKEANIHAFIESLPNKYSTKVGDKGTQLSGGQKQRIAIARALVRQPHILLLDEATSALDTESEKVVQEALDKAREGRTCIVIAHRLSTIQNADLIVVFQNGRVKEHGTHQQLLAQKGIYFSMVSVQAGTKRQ
smiles,measurement,setting,value
CN1C2CCC1CC(OC(=O)c1cc(Cl)cc(Cl)c1)C2 (centres undefined),period change,[1],-0.075 h (inactive)
same,inhibition,[2],-7% (inactive)
same,fluorescence ratio (interference),[3],0.9 (inactive)
same,remaining activity,[4],82.7% (inactive)
same,fold change,[5]; stronger effect = lower value,1.08 (inactive) and 0.937 (inactive)
same,fold change,[5]; [23],1.35 and 0.719
same,cell count,[5]; [24],8680 and 8550
same,cell count,[5]; [25],8070 and 9130
same,outcome,[6],inactive
same,z-score,[7],-0.22 (inactive) and 0.04 (inactive)
Cc1cc(SCc2sc(-c3ccc(C(F)(F)F)c(F)c3)nc2C)ccc1OCC(=O)O,remaining activity,[4],88.1% (inactive)
same,outcome,[8],inactive
same,outcome,[9],inactive
same,outcome,[10],inactive
same,outcome,[11],inactive
same,outcome,[12],inactive
same,outcome,[13],inactive
same,outcome,[14],inactive
same,fold change,[5]; [26],0.896 (inactive) and 0.953 (inactive) and 0.869 (inactive)
same,fold change,[5]; [23],0.54 and 0.363 and 1.57
same,cell count,[5]; [24],5150 and 8510 and 7240
same,cell count,[5]; [25],5740 and 8930 and 8330
same,z-score,[15]; [27],-0.492 (inactive)
same,z-score,[15]; [28],-2.16
same,z-score,[7],1.59 (inactive)
COc1ccc(CNC(=O)/C=C/c2ccc3[nH]cc(CCN(C)C)c3c2)cc1,period change,[1],0.1 h (inactive)
same,inhibition,[2],-1% (inactive)
same,fluorescence ratio (interference),[3],1 (inactive)
same,remaining activity,[4],97.5% (inactive)
same,remaining activity,[16],111% (inactive)
same,fold change,[5]; stronger effect = lower value,1.08 (inactive) and 0.935 (inactive)
same,fold change,[5]; [23],1.56 and 0.859
same,cell count,[5]; [24],9510 and 8680
same,cell count,[5]; [25],8780 and 9280
same,z-score,[7],-0.155 (inactive) and -0.415 (inactive)
O=c1ccc2[nH]cc(C3=CCNCC3)c2[nH]1,remaining activity,[4],123% (inactive)
same,fold change,[5]; stronger effect = lower value,0.986 (inactive)
same,fold change,[5]; [26],0.934 (inactive)
same,fold change,[5]; [23],2.8 and 0.965
same,cell count,[5]; [24],10100 and 7840
same,cell count,[5]; [25],10200 and 8390
same,outcome,[6],inactive
same,z-score,[7],0.725 (inactive) and 0.015 (inactive)
COC1(C[S@@](=O)c2ccccc2)CCN(CCc2c[nH]c3ccc(F)cc23)CC1,remaining activity,[4],113% (inactive)
same,fold change,[5]; [26],0.956 (inactive)
same,fold change,[5]; [23],1.03
same,cell count,[5]; [24],8390
same,cell count,[5]; [25],8770
same,z-score,[7],-0.4 (inactive)
CCOc1cncc(/C=C/CCNC)c1,remaining activity,[4],108% (inactive)
same,fold change,[5]; [26],0.967 (inactive)
same,fold change,[5]; [23],1.27
same,cell count,[5]; [24],8770
same,cell count,[5]; [25],9060
same,z-score,[7],-0.075 (inactive)
C[C@H]1CCC/C=C/C2C[C@H](O)C[C@H]2[C@H](O)/C=C/C(=O)O1 (some centres undefined),remaining activity,[4],129% (inactive)
same,AC50,[8],66.1 nM (active)
same,outcome,[9],inactive
same,outcome,[17],inactive
same,outcome,[10],inactive
same,AC50,[11],235 nM (active)
same,AC50,[12],263 nM (active)
same,outcome,[13],inactive
same,AC50,[18],235 nM (active)
same,IC50,[14],209 nM (active)
same,fold change,[5]; stronger effect = lower value,1.05 (inactive) and 1.09 (inactive)
same,fold change,[5]; [23],1.17 and 1.67
same,cell count,[5]; [24],2000 and 1470
same,cell count,[5]; [25],1910 and 1340
same,fold fluorescence,[19],10.7 [at 178.3 µM] (inactive)
same,z-score,[7],-0.56 (inactive)
CN1CC[C@@H]2CN3CCc4cccc(c43)[C@@H]2C1,remaining activity,[4],120% (inactive)
same,fold change,[5]; [26],0.917 (inactive)
same,fold change,[5]; [23],0.673
same,cell count,[5]; [24],8120
same,cell count,[5]; [25],8850
same,z-score,[7],-0.34 (inactive)
Cc1ccc2c(c1)Cc1c(C(=O)NN3CCCCC3)nn(-c3ccc(Cl)cc3Cl)c1-2,remaining activity,[4],102% (inactive)
same,fold change,[5]; [26],0.912 (inactive)
same,fold change,[5]; [23],1.23
same,cell count,[5]; [24],5690
same,cell count,[5]; [25],6240
same,z-score,[7],-0.67 (inactive)
CC(=O)N(C)c1cccc(-c2ccnc3c(C(=O)c4cccs4)cnn23)c1,remaining activity,[4],110% (inactive)
same,outcome,[17],inactive
same,outcome,[10],inactive
same,outcome,[13],inactive
same,fold change,[5]; stronger effect = lower value,0.919 (inactive)
same,fold change,[5]; [23],1.18
same,cell count,[5]; [24],6530
same,cell count,[5]; [25],7110
same,z-score,[7],2.35 (active)
Cc1o[nH]c(=O)c1CC(N)C(=O)O (centres undefined),period change,[1],-0.03 h (inactive)
same,inhibition,[2],-4% (inactive)
same,fluorescence ratio (interference),[3],0.9 (inactive)
same,remaining activity,[4],111% (inactive) and 121% (inactive)
same,fold change,[5]; [26],0.968 (inactive) and 0.976 (inactive) and 0.969 (inactive)
same,fold change,[5]; [23],1.08 and 0.707 and 0.956
same,cell count,[5]; [24],10200 and 8490 and 9480
same,cell count,[5]; [25],10500 and 8700 and 9780
same,outcome,[6],inactive
same,z-score,[7],0.295 (inactive) and -0.475 (inactive) and -0.075 (inactive)
CC1=C(O)C(=O)[C@@H]2O[C@@H]2C1=O,remaining activity,[4],113% (inactive)
same,fold change,[5]; [26],0.983 (inactive)
same,fold change,[5]; [23],1
same,cell count,[5]; [24],7990
same,cell count,[5]; [25],8130
same,z-score,[7],0.005 (inactive)
COC1CCC2NC(C(=O)c3ccccc3)CC2C1 (centres undefined),remaining activity,[4],86.6% (inactive)
same,fold change,[5]; [26],1.14 (inactive)
same,fold change,[5]; [23],0.708
same,cell count,[5]; [24],1500
same,cell count,[5]; [25],1320
same,z-score,[7],0.23 (inactive)
CC(C)[C@@]1(NC(=O)[C@@H]2C[C@@H]3c4cccc5[nH]cc(c45)C[C@H]3N(C)C2)O[C@@]2(O)[C@@H]3CCCN3C(=O)[C@H](Cc3ccccc3)N2C1=O,fluorescence slope change,[20],195% (active)
same,period change,[1],0.005 h (inactive)
same,survival,[21],11.8 (inactive)
same,parasite load remaining,[22],54.5% (inactive) and 64.8% (inactive) and 17.1% (inactive)
same,viability,[22],93% and 73.6% and 61.5%
same,remaining activity,[4],88.2% (inactive)
same,remaining activity,[16],120% (inactive)
same,fold change,[5]; stronger effect = lower value,0.784 (inactive) and 0.954 (inactive) and 0.887 (inactive)
same,fold change,[5]; [23],1.05 and 0.961 and 0.856
same,cell count,[5]; [24],6690 and 7710 and 8510
same,cell count,[5]; [25],8530 and 8070 and 9590
same,z-score,[15]; [27],-0.553 (inactive)
same,z-score,[15]; [28],0.653
same,z-score,[7],-0.045 (inactive) and 0.13 (inactive)
CC(=O)N1CC[N+](C)(C)CC1,remaining activity,[4],90.4% (inactive)
same,fold change,[5]; [26],0.94 (inactive)
same,fold change,[5]; [23],0.788
same,cell count,[5]; [24],9100
same,cell count,[5]; [25],9680
same,z-score,[7],0.25 (inactive)

# From PubChem BioAssay
